# TDP1 cell noCPT: qHTS for Inhibitors of human tyrosyl-DNA phosphodiesterase 1 (TDP1): qHTS in cells in absence of CPT. DT40 Tdp1-/- hTDP1 cells, no CPT, ATP luminescence, 48 h. Potency, µM (doses to about 46.2 µM), for inactives: at the highest dose activity change, negative = growth inhibition, actives largely listed as inhibitors. 420,000 tested, 15% active. AID 686978, 2013; further: potency means the concentration at half of the fitted maximal effect; on the % scale 0 is the no-effect control and ±100 the full control effect; nearly all actives have a fitted effect of over 55% in size
#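 Growth kinetics read by CellTiter-Glo luminescence after ≥48 hr at 37 °C. Cells: DT40 Tdp1-/- stably carrying human TDP1, 400 per well, compound exposure in the absence of CPT (DMSO vehicle).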
# Chronic BCR inh: qHTS Assay to Find Inhibitors of Chronic Active B-Cell Receptor Signaling; ABC-DLBCL IkBa-CBG/CBR reporter, luminescence ratio, 4 h; Potency, µM (doses to about 46.1 µM), without a hit: at the highest dose activity change, negative = inhibition, usual class: inhibitors; 340,000 tested, 0.05% active; AID 493014, 2011; active means well fitted inhibition curve with a large enough effect in the signal ratio, with a control signal flat, not every such curve was filed as active; inconclusive means small, poorly fitted or top-dose-only effect, or effect the other way, or a change in a side signal; the % refers to the signal ratio;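 further: potency means the concentration at half of the fitted maximal effect; plate controls were basal doxycycline-induced cells for no effect and cells given 10 µM MG132 for full effect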
#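 Concentration-response series (up to 46 uM) were applied to TMD8 dual-reporter cells for 4 h at 37C with doxycycline. Green/red ratio, after filter-overlap correction, defined %Activity; red signal alone was normalised to basal cells and zero luminescence.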
# IL-1B inflam inh: qHTS for Inhibitors of Inflammasome Signaling: IL-1-beta AlphaLISA Primary Screen; 360,000 tested, 4.7% active; activity change, % at 57.5 µM; THP-1 LPS/ATP IL-1B secretion, AlphaLISA, 16 h; hits give low values; in the data active means activity change below about -50%; inconclusive means mostly about -30% to -49%; further: on the % scale 0 is the no-effect control and ±100 the full control effect
#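 Secreted IL-1B measured by AlphaLISA bead assay after 16 h compound exposure of THP-1 cells; compounds (final up to 57.5 uM) added 1 h before LPS (250 ng/mL) and ATP (1.25 mM) stimulation; lower signal means less secretion.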
# SW480 rereplic: A quantitative high throughput screen for small molecules that induce DNA re-replication in SW480 colon adenocarcinoma cells; Potency, µM (titrated, usually from 46.1 µM), for inactives: at the highest dose re-replication activation, most hits filed as activators; AID 624297, 2012; 340,000 tested, 1.8% active; SW480 DNA re-replication, Hoechst DNA content imaging, 48 h; further: potency means the concentration at half of the fitted maximal effect; % of control where 0% means no effect; nearly all actives have a fitted effect of over 55% in size
#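 Quantitative HTS format with DMSO vehicle controls; 48 hr drug incubation at 37 C, then 40 min Hoechst staining and scanning imager measurement at 405 nm excitation.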
# DT40 TDP1 CPT: qHTS for Inhibitors of human tyrosyl-DNA phosphodiesterase 1 (TDP1): qHTS in cells in presence of CPT. Potency, µM (titrated, usually from 46.2 µM), for inactives: top-dose activity change, negative = growth inhibition, most hits filed as inhibitors. chicken DT40 Tdp1-/-;hTDP1 cells + 20 nM CPT, ATP luminescence, 48 h. 420,000 tested, 12% active; further: potency means the concentration at half of the fitted maximal effect; on the % scale 0 is the no-effect control and ±100 the full control effect; nearly all actives have a fitted effect of over 55% in size
#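 Chicken DT40 Tdp1-/- cells stably complemented with human TDP1 were seeded at 400 cells/well in medium containing 20 nM camptothecin, exposed to pin-transferred compounds, and grown at 37 °C for at least 48 hr. Viability was read as ATP luminescence.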
# MCF10A rerep: A quantitative high throughput screen for small molecules that induce DNA re-replication in MCF 10a normal breast cells. MCF 10A DNA re-replication, Hoechst nuclear intensity, 48 h. 350,000 tested, 2.9% active. Potency, µM (series often up to 46.1 µM), for inactives: top-dose activity, positive = re-replication, hits mostly activators; further: potency means the concentration at half of the fitted maximal effect; % of control where 0% means no effect; nearly all actives have a fitted effect of over 50% in size
# An asterisk follows results filed as active; i = inactive; ? = inconclusive; . = not tested or not shown; [ ] = remark or other dose. Compounds with a hit are over-represented: about 19% of the library has one in this group of screens. Unless noted, the call rests on the fitted dose curve; in most records, active means well fitted curve in the direction sought with a large enough effect; inconclusive means small, poorly fitted or top-dose-only effect, or another doubt; inactive means no such curve, though single readings can be large; an effect the other way counts as inactive or inconclusive.
SMILES,TDP1 cell noCPT,Chronic BCR inh,IL-1B inflam inh,SW480 rereplic,DT40 TDP1 CPT,MCF10A rerep
CCCCN(C)CCNC(=O)c1nn(-c2ccc(OC)cc2)c(=O)c2c1c1ccccc1n2C,18µM*,6%,-1,-39%,?,2%
CCOC(=O)C1CCN(C(=O)Cn2nc(CC)n3c(cc4occc43)c2=O)CC1,-23%,.,.,.,?,.
COc1ccc(Cl)cc1NC(=O)CN(C)CC(=O)Nc1cccc(S(=O)(=O)N2CCCC2)c1,?,0%,?,22%,23µM*,?
CC(=O)Nc1sc(N/N=C/c2ccc(C)cc2)nc1-c1ccc(C)cc1,?,9%,-4,-19%,-14%,2%
COc1ccc(CC(N)c2csc(NC(=O)Nc3cccc(C(F)(F)F)c3)n2)cc1 (centres undefined),?,.,-57*,.,?,.
COC(=O)c1cccc(S(=O)(=O)N2CCC(C)CC2)c1,-2%,7%,2,-3%,16%,4%
CC(C)(C)n1nnnc1C(c1ccccc1F)N1CCN(C2CCCC2)CC1 (centres undefined),-20%,-7%,-12,?,-6%,?
COc1ccc(C(=O)C2CCCN(C(=O)c3cc(C4CC4)[nH]n3)C2)c(C)c1 (centres undefined),?,-18%,12,?,?,0%
CCN(CC)S(=O)(=O)c1cc([N+](=O)[O-])ccc1NNC(=O)Nc1ccc(F)cc1,-95%,?,2,-1%,?,23µM*
CC(C)c1ccc(CNCCSc2nnnn2-c2ccccc2)cc1,26µM*,.,.,.,16µM*,.
CCOC(=O)C1CCCN(C2=C(NS(=O)(=O)c3ccc(Br)cc3)C(=O)c3ccccc3C2=O)C1 (centres undefined),16µM*,13%,9,-19%,18µM*,?
COc1ccc(OC)c(NS(=O)(=O)c2cccc3cccnc23)c1,-29%,1%,18,-1%,-5%,4%
N#C/C(=C\c1ccc(-c2ccc(Br)cc2)o1)C(=O)NCCc1c[nH]c2ccccc12,?,1%,-61*,?,?,?
CCc1cc(=S)n2c([nH]c3ccccc32)c1C#N,23µM*,?,0,?,16µM*,?
Cc1ccc(-c2nnc(N3CCN(S(C)(=O)=O)CC3)c3ccccc23)cc1,-30%,1%,-59*,3%,-16%,-1%
CC(C)CC1C(=O)N(Cc2cn(Cc3ccco3)nn2)CCS(=O)(=O)N1Cc1ccc(-c2ccccc2)cc1 (centres undefined),?,.,?,.,15µM*,.
Cc1ccc(S(=O)(=O)N2CCCCC2)cc1NC(=O)c1cccs1,-10%,-1%,-6,7%,26µM*,6%
O=C(NCCn1cc(SCc2ccc(F)cc2)c2ccccc21)c1ccccc1F,16µM*,?,?,10%,?,?
Nc1nc(-c2ccc3c(c2)NC(=O)CO3)cs1,-25%,-1%,-14,9%,?,11%
COc1cccc(CNc2nc(NC(C)C)nc3ccsc23)c1OC,21µM*,.,-81*,.,18µM*,.
CCN(C[C@H]1N[C@@](Cc2ccccc2)(C(=O)OC)[C@H]2C(=O)N(C)C(=O)[C@@H]12)C(=O)C1CCCCC1,-25%,0%,4,?,-26%,-18%
Cc1cccc(CC2SC(N)=NC2=O)c1 (centres undefined),3%,1%,6,3%,6%,3%
CCOc1ccc(C2C(=O)N(C3CCCCCC3)CC(=O)N2CCc2ccccc2)cc1OC (centres undefined),?,-7%,.,.,?,.
COC(=O)c1ccc2nc(-c3cccc(Br)c3)c(Cc3ccsc3)n2c1,?,.,90,.,?,.
O=C(CSc1ncnc2c1cnn2-c1ccc(F)cc1)NC1CCCC1,21µM*,0%,i,4%,18µM*,-2%
SMILES,TDP1 cell noCPT,Chronic BCR inh,IL-1B inflam inh,SW480 rereplic,DT40 TDP1 CPT,MCF10A rerep
Cc1cc(C(=O)N/N=C/c2c(C)[nH]n(-c3ccccc3)c2=O)n[nH]1,?,17%,0,-3%,21µM*,-1%
CCN(CC)c1ccc(S(=O)(=O)N2CCOCC2)cc1NC(=O)CSc1nncn1C,-7%,?,0,-5%,-27%,-5%
COc1ccc(O)c(/C=N/NC(=O)c2ccc(N3CCCC3=O)cc2)c1,23µM*,10%,13,2.3µM*,13µM*,11%
Cc1oc(-c2cc(F)ccc2F)nc1CN(C)Cc1ccc2nccnc2c1,16µM*,15%,22,7%,?,0%
Cc1ccc(C(=O)COC(=O)C2CC(=O)N(c3nc(-c4ccccc4)cs3)C2)cc1 (centres undefined),-14%,?,25,-2%,-17%,0%
c1ccc2c(N3CCCC3)nc(-c3ccncc3)nc2c1,18µM*,12%,-80*,-5%,?,-9%
O=C(CCCNC(=O)c1ccc(Cl)cc1)NCc1ccccc1F,8%,0%,6,-18%,5%,-20%
COc1cc(OC)c(NC(=O)CN2C(=O)CCn3nc(-c4cccn4C)cc32)cc1Cl,-2%,.,.,.,-14%,.
CCOc1cc(NC(=O)C2CC2)c(OCC)cc1NC(=O)c1ccccn1,18µM*,?,-12,-3%,18µM*,10%
Cc1cc(Nc2ccc(C)c(C)c2)c2ccccc2n1,?,-10%,.,2%,?,-11%
Cc1cc(Cl)ccc1OC(C)C(=O)Nc1ccc(C(=O)Nc2ccccc2C(=O)O)cc1 (centres undefined),?,?,42,-4%,?,?
CC(C)(Oc1ccc(Cl)cc1)C(=O)Nc1ccc(S(=O)(=O)Nc2ncccn2)cc1,-22%,0%,-2,0%,0%,-1%
COc1ccc(S(=O)Cc2ccc(C(=O)NC3CC3)o2)cc1 (centres undefined),11%,-3%,2,-4%,23%,-8%
Cc1[nH]c2ccccc2c(=O)c1CN1CCCCC1,-11%,0%,0,-22%,-13%,?
COc1ccc(CCn2nnnc2C(c2ccc(C)cc2)N2CCN(C)CC2)cc1OC (centres undefined),-10%,-4%,-4,-11%,2%,-1%
OCCCNc1nc(-c2ccccc2)c2cc(Br)ccc2n1,?,?,-76*,?,?,4.6µM*

# Source: PubChem BioAssay (National Center for Advancing Translational Sciences (NCATS))
